According to PubChem BioAssay AID1508607 (The Scripps Research Institute Molecular Screening Center, 2020):
Out of some 2,300 compounds screened, about 20 (0.9%) were called active. Many of the other results were omitted from the sample, so actives are more common in it than they were. Values without a mark were called inactive.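 Rule for the calls: active = mean percent activation across replicates above the counterscreen hit cutoff of 9.17%; inactive = the rest.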

biological target: Glucose-dependent insulinotropic receptor (Homo sapiens) (UniProt Q8TDV5); assay: GPR119 activators in beta-arrestin cells, confirmation, counter-screen for GPR151 activator project, cell-based, PathHunter beta-arrestin, luminescence, set 2 (AID 1508607); conditions: 90 min, at 11.2 µM, active compounds read high;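 note: 0% = median of sample wells and 100% = wells given EA reagent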
Sequence (Q8TDV5 whole entry, looked up): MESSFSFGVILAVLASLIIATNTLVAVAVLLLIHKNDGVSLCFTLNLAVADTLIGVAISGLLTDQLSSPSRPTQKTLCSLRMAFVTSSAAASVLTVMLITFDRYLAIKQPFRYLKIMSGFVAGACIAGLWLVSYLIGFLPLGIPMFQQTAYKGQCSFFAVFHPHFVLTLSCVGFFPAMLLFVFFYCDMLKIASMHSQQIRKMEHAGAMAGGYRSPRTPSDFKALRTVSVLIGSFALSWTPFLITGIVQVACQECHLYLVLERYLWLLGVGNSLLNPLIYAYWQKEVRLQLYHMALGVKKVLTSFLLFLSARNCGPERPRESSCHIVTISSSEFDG

Structure (SMILES)	activation
Cc1nc2n(n1)C(c1ccc(Cl)cc1)C=C(c1ccc(Cl)cc1)N2 (stereo not given)	-0.05%
Cc1c(NC(=O)c2cc(F)cc(F)c2)c(=O)n(-c2ccccc2)n1C	-3.89%
CCc1ccc(C2CC(c3ccccc3)Nc3nc(N)nn32)cc1 (stereo not given)	3.26%
CCOc1ccc(-c2nc(CSCC(=O)NCC3CCCO3)c(C)o2)cc1 (stereo not given)	0.12%
O=C(c1ccccc1)N1N=C(c2ccccc2)CC1(O)C(F)(F)C(F)(F)F (stereo not given)	4.17%
O=C(Nc1cc(C(F)(F)F)ccc1Cl)c1ccc(C(=O)C(=O)c2ccccc2)cc1	6.45%
O=c1oc2ccc3ccccc3c2cc1-c1nnc(Nc2ccc(Oc3ccc4ccccc4c3Cl)c(Cl)c2)s1	0.97%
CCOc1ccc(/C=C2\SC(=S)N(CC(=O)Nc3ccc(O)cc3)C2=O)cc1	-3.84%
CCc1ccccc1NC(=O)Cn1nnc(C(=O)OC)c1C(=O)OC	3.17%
CN(C)c1ccc(/C=C(\C#N)C(N)=C(C#N)C#N)cc1	4.1%
COc1ccc(Cn2c(C)c(C)n3c4c(=O)n(CCCO)c(=O)n(C)c4nc23)cc1	1.31%
Cn1cc(SCC(=O)Nc2ccccc2C(F)(F)F)c2ccccc21	3.59%
COc1ccc(/C(C)=N/NC(=O)C(C)Nc2ccc(Cl)cc2)cc1 (stereo not given)	-2.32%
Cc1ccc(NC(=O)CN(C)S(=O)(=O)c2ccc(Br)cc2)cc1Cl	4.66%
COCCNC(=O)c1cccc(OC2CCN(Cc3cc4ccccc4o3)CC2)c1	0.69%
CCNC(=O)C(=O)Nc1ccc(OC)cc1	-1.66%
CC(C)c1ccc(N=c2c([N+](=O)[O-])nn(-c3ccccc3)n2O)cc1	5.25%
O=C(Nc1cc(Cl)ccc1Cl)c1ccccc1O	-0.02%
CN1CCN(c2cc(-c3cn[nH]c3)ccc2NC(=O)Cc2cccc(Cl)c2)CC1	11.6% (active)
Cc1ccc(Nc2nc(Cl)nc(N3CCOCC3)n2)cc1Cl	-1.69%
COc1ccc(CCNc2ccnc(Nc3ccc(N4CCOCC4)cc3)n2)cc1	10.5% (active)
CSc1ccccc1N1C(=O)CC(Sc2ccccc2C(=O)O)C1=O (stereo not given)	2.04%
COc1ccc(-c2nc(-c3ccc(NC(=O)c4ccc(Br)o4)cc3)no2)cc1OC	14.8% (active)

Structure (SMILES)	activation
COc1ccc(-c2noc(CCC(=O)Nc3ccc(C)c(C)c3)n2)cc1	1.95%
Cc1ccc2c(c1)NC(C)(C)c1sn(-c3ccc(C(C)C)cc3)c(=S)c1-2	1.46%
COC(=O)C1=C(N)Oc2c(oc(CO)cc2=O)C1c1c(Cl)cccc1Cl (stereo not given)	0.48%
COCC1CCN(c2nc3nonc3nc2NC2CCCC2)CC1	2.9%
Cc1cc2c(cc1C)C(c1cc([N+](=O)[O-])ccc1Cl)CC(=O)N2 (stereo not given)	0.43%
Cc1[nH]c2ccc(OCc3ccccc3)cc2c1CCNC(=O)COc1ccc(F)cc1F	-2.17%
CC1(C(=O)NCC2Cc3cccc(-c4ncccn4)c3O2)CC1 (stereo not given)	1.78%
CCN(CC)S(=O)(=O)c1ccc(-c2csc(=Nc3ccccc3OC)n2CC)cc1	-1.01%
COc1ccc(C[C@H](N)C(=O)N[C@@H]2[C@@H](CO)OC(n3cnc4c(N(C)C)ncnc43)[C@@H]2O)cc1 (stereo not given in full)	-4.23%
Cc1csc(CNC(=O)CC2C(=O)NCCN2Cc2ccc(F)cc2Cl)n1 (stereo not given)	3.99%
CCOC(=O)N1CCN(C(=S)Nc2ccc(C)cc2)CC1	2.12%
O=C(CC(c1ccccc1)c1ccccc1)N1CCN(c2cccc(Cl)c2)CC1	-2.36%
C=CCN1/C(=C\C=C2\C=Nc3ccc(Br)cc32)C=Cc2ccc(C)cc21	20.7% (active)
CCOC(=O)c1c(NC(=O)CSc2c[nH]c3ccccc23)sc2c1CCCCC2	4.28%
COc1ccc(C(=O)Nn2c(-c3ccc(F)cc3)nc3ccccc3c2=O)cc1Br	-2.33%
O=C(O)c1cc([N+](=O)[O-])c(C(=O)O)cc1Oc1ccc(Cl)cc1	3.33%
COC(=O)C1=C(N)n2c(s/c(=C\c3ccc(Cl)cc3)c2=O)=C(C(=O)OC)C1c1ccc(Cl)cc1 (stereo not given)	-5.44%
CCC(=O)Nc1ccc(NC(=O)CSc2nc3c(c(=O)n(C)c(=O)n3C)n2C)cc1	-0.37%
Cc1cc(Oc2nc3ccccn3c(=O)c2/C=C(\C#N)C(=O)N2CCCCC2)ccc1Cl	-22.9%
CCC(C)OC(=O)C1=C(C)NC(=O)NC1c1cc(Br)ccc1OC (stereo not given)	1.91%
OC(COc1ccc(CNCCc2cscn2)cc1)CN1CCc2ccccc2C1 (stereo not given)	3.64%
CC(C)CC(NC(=O)C(C)NC(=O)CNC(=O)C(NC=O)C(C)C)C(=O)NC(C)C(=O)NC(C(=O)NC(C(=O)NC(C(=O)NC(Cc1c[nH]c2ccccc12)C(=O)NC(CC(C)C)C(=O)NC(Cc1c[nH]c2ccccc12)C(=O)NC(CC(C)C)C(=O)NC(Cc1c[nH]c2ccccc12)C(=O)NC(CC(C)C)C(=O)NC(Cc1c[nH]c2ccccc12)C(=O)NCCO)C(C)C)C(C)C)C(C)C (stereo not given)	39.2% (active)
CN(C)c1ncc(/C=C2/C(=O)NC(=S)N(c3ccccc3F)C2=O)cn1	0.14%

Structure (SMILES)	activation
CC1CC(C)(C)NC(=S)N1CC(=O)N1CCN(Cc2ccc3c(c2)OCO3)CC1 (stereo not given)	-1.14%
O=C(/C=C/c1ccccn1)NCCN1Cc2ccccc2OC(c2ccccc2)C1 (stereo not given)	1.44%
CCC(C(=O)N1CCOCC1)n1c2ccccc2c2cn[nH]c(=O)c21 (stereo not given)	-3.25%
O=C(CSC1=NC(=O)C(c2ccccc2)C(=O)N1)c1ccccc1 (stereo not given)	-3.69%
CCCn1cc(SCC(=O)Nc2ccc(OC)cc2OC)c2ccccc21	4.73%
Cc1cccc(Cn2c(=O)c3ccccc3n3nncc23)c1	3.36%
COc1ccc(S(=O)(=O)CCC(=O)N2CCc3ccccc32)cc1	1.93%
O=C(COc1ccccc1[N+](=O)[O-])N/N=C/c1ccc(Br)cc1	0.11%
CCC1CN(CCNC(=O)c2ccc(C(C)=O)s2)Cc2cc(OC)ccc2O1 (stereo not given)	2.67%
O=C(O)c1ccc(CN(Cc2ccc(Cl)cc2)C(=S)Nc2ccc(Oc3ccccc3)cc2)cc1	-1.29%
CC(=O)c1ccc(N2CCN(C(=O)c3cc4c(C)nc5ccccc5c4o3)CC2)cc1	0.66%
COc1cc(S(=O)(=O)N2CCN(c3ccc(C)c(C)c3)CC2)ccc1F	1.41%
Cc1cc(OCC(=O)Nc2sc(C)c(C)c2C(N)=O)ccc1Br	3.41%
Cc1cccc2c(N3CCCC3)nc(CNS(=O)(=O)c3ccc4c(c3)OCCO4)nc12	-0.61%
CCC(CC)C(=O)Nc1nnc(SCC(=O)Nc2cc(C(F)(F)F)ccc2Cl)s1	1.93%
Cc1cc(Nc2ccc3c(c2)OCO3)nc(Nc2ccc(N3CCOCC3)cc2)n1	1.65%
CCC(C)NC(=O)c1ccc(-n2c(=S)[nH]c3ccccc3c2=O)cc1 (stereo not given)	0%
Cc1c(Cl)cccc1NS(=O)(=O)c1c(C(C)C)cc(C(C)C)cc1C(C)C	9.78% (active)
O=C(O)c1cc([N+](=O)[O-])ccc1C(=O)Nc1cccc2ccccc12	-0.79%
CCC(=O)N1CCc2cc(S(=O)(=O)NCCN(CC)c3ccccc3)ccc21	-1.16%
COc1cccc(C(=O)Nc2ccc(-n3nncc3-c3ccc(OC)c(OC)c3)cc2)c1	5.22%
CCc1c(C(=O)N2CCN(c3cccc(Cl)c3)CC2)[nH]c(C)c1C(C)=O	20.1% (active)
O=C1CCCN1CCCNc1nc(-c2cccc(Cl)c2)c2c(n1)-c1ccccc1OC2	-1.27%

Structure (SMILES)	activation
O=C(CNc1ccccc1)N/N=C/c1cccc(Oc2ccccc2)c1	-3.18%
CCCCCCCCCCCCCC/C(C(=O)O)=C(\C)C(=O)O	-2.17%
CC(C)c1onc(C(=O)NC2CCCCC2)c1[N+](=O)[O-]	-2.5%
CC(=O)N1CCC(N(C(=S)Nc2cccc(Cl)c2C)C(C)C)CC1	-0.07%
O=C(O/C(=C/c1nc2ccccc2n1Cc1cccc2ccccc12)c1ccc(Cl)cc1)c1ccc(Cl)cc1	-1.84%
O=C(O)c1c(CNC2CCCc3ccccc32)c2ccccc2n1Cc1ccccc1 (stereo not given)	-2.12%
COc1ccc(Br)cc1CNC(=O)Cc1c(C(=O)O)[nH]c2ccccc12	4.16%
Cc1cc(/C=C2/C(=N)N3C=CSC3=NC2=O)c(C)n1-c1ccc(Cl)cc1	-1.56%
CCOC(=O)CCCN(Cc1ccc(F)cc1)S(=O)(=O)c1ccc(F)c(C)c1	0.45%
CCOC(CNc1ncnc2sc(C)c(C)c12)OCC	0.97%
COc1ccc(NC(=O)N2CCC(CN3CCc4ccccc4C3)CC2)cc1	-2.3%
Cn1ccnc1C(=O)C1CCCN(C(=O)CCc2nnc(-c3ccccc3)o2)C1 (stereo not given)	2.54%
COc1cc(NC(=O)c2onc(C)c2Cl)cc(OC)c1OC	-1.44%
O=C(CSc1ccc2nnc(-c3ccncc3)n2n1)Nc1ccc(C(F)(F)F)cc1	-0.42%
COc1ccc(O)c(C2=Nc3ccccc3N=C(c3ccc([N+](=O)[O-])cc3)C2)c1	-1.11%
CCOC(=O)c1nnn(CC(=O)Nc2cccc(C)c2)c1C(=O)OCC	1.6%
Cc1n[nH]c(C)c1S(=O)(=O)NCc1ccc(F)cc1	-0.09%
CCOC(=O)c1cnc2c(OC)cccc2c1N1CCN(CC)CC1	-1.9%
O=C(CN1C(=O)C(c2ccccc2)=NC12CCCC2)Nc1ccccc1	-0.92%
N#CC1=C2SCN(Cc3ccccc3)CN2C(=O)CC1c1cccc(F)c1 (stereo not given)	-1.21%
O=C(CCc1nnc2n(Cc3ccccc3)c(=O)c3ccccc3n12)NCCN1CCCC1	-0.83%
